Out of some 11,000 compounds screened, about 310 (2.8%) were called active. The sample holds actives, similar compounds and a random draw of the others, so the mix is not that of the screen. Rule as the data show it: active = activity change below about -85%; inactive = the rest.
The compounds below were run on intestinal alkaline phosphatase [Mus musculus] (assay: activators of mouse IAP, confirmation, biochemical, luminescence, single concentration (AID 434970)). Conditions: purified mouse IAP, CDP-Star luminescence, 30 min, at 10 µM; activation factor: measured here: IAP activation factor, stronger effect = higher value; activity change, negative = activation: stronger effect = lower value.
CCCc1c(NC(=O)Nc2ccc(F)cc2)cnn1-c1ccc(Cl)cc1 was tested, and the activation factor was 2.42 and the activity change, negative = activation was -142% (active). With O=C(NCC(=O)N(CC1CCCO1)C1(C(=O)NC2CCCC2)CCCCC1)c1ccccc1 (stereo unspecified) the activation factor was 1.03 and the activity change, negative = activation was -3.2% (inactive). CC(=O)Cc1nsc(NC(=O)c2ccc(-c3cccc(C(F)(F)F)c3)o2)n1 was tested, and the activation factor was 0.948 and the activity change, negative = activation was 5.2% (inactive). In the case of Cc1cc(Cl)cc(C)c1OCC(=O)O, the activation factor was 1.06 and the activity change, negative = activation was -5.8% (inactive). For C=CCn1cc(CN2CCC(C(=O)Nc3cccc(-c4cccc(F)c4)c3)CC2)c(C)n1, the activation factor was 2.94 and the activity change, negative = activation was -194% (active). With COc1ccc(NC(=O)Nc2ccc3c(c2)C(=O)N([C@@H](C)CO)C[C@@H](C)[C@@H](CN(C)S(=O)(=O)c2cccs2)O3)cc1 the activation factor was 1.76 and the activity change, negative = activation was -75.9% (inactive). For CCOC(=O)c1c(C)[nH]c(C)c1C(=O)CSc1nnc(-c2ccco2)n1Cc1ccccc1, the activation factor was 1.03 and the activity change, negative = activation was -3.25% (inactive). COC(=O)c1cccc(NC(=O)Nc2ccc(Cl)cc2)c1 was tested, and the activation factor was 1.48 and the activity change, negative = activation was -47.6% (inactive). C#CCOCCOCCOCCNc1nc(N2CCN(C(=O)CCCCCCCCCCNC(=O)[C@H]([C@@H](C)CC)n3cc(CCCCN=C(N)N)nn3)CC2)nc(N2CCN(C(=O)CCCCCCCCCCNC(=O)[C@@H]([C@H](C)O)n3cc(C)nn3)CC2)n1 was tested, and the activation factor was 14.6 and the activity change, negative = activation was -1360% (active). In the case of COc1ccc(NC(=O)NC23CC4(C)CC(C)(CC(C)(C4)C2)C3)cc1OC, the activation factor was 1.65 and the activity change, negative = activation was -64.8% (inactive). In the case of CCOc1ccc2[nH]c3c(NCCC(C)C)ncnc3c2c1, the activation factor was 1.85 and the activity change, negative = activation was -84.7% (inactive). Cc1cc(C(F)F)nn1CC(=O)N1CCSCC1 was tested, and the activation factor was 0.984 and the activity change, negative = activation was 1.65% (inactive). Cn1nc(OC(=O)Nc2cccc(Cl)c2)cc1C(F)(F)F was tested, and the activation factor was 2.51 and the activity change, negative = activation was -151% (active). With O=C(CCCNS(=O)(=O)c1cccs1)N1CCN(c2ccc(F)cc2)CC1 the activation factor was 0.934 and the activity change, negative = activation was 6.55% (inactive). O=C(CN1C(=O)C2CC=CCC2C1=O)Nc1ccc(S(=O)(=O)NC2=NCCCCC2)cc1 (stereo unspecified) was tested, and the activation factor was 0.903 and the activity change, negative = activation was 9.65% (inactive). With O=C(Nc1ccc(Cl)c(Cl)c1)Nc1cc(C(=O)N2CCOCC2)ccc1N1CCCCC1 the activation factor was 2.67 and the activity change, negative = activation was -167% (active). With Cc1ccccc1NC(=O)CCN1CCN(Cc2ccccc2)CC1 the activation factor was 1.13 and the activity change, negative = activation was -13.2% (inactive). In the case of CCOC(=O)C1CCCN(C(=O)Cc2ccc(OC)c(OC)c2)C1 (stereo unspecified), the activation factor was 1 and the activity change, negative = activation was -0.35% (inactive). In the case of COc1ccccc1CC(=O)N(CCC#N)CCC#N, the activation factor was 0.913 and the activity change, negative = activation was 8.65% (inactive). In the case of COc1cccc(-c2csc(N3CCN(C(=O)Nc4ccc(F)cc4)CC3)n2)c1, the activation factor was 1.33 and the activity change, negative = activation was -32.7% (inactive). For O=C(NC1CCCCC1)N1CCN(c2ccccc2)CC1, the activation factor was 0.931 and the activity change, negative = activation was 6.95% (inactive). With O=C(OCn1nnc2ccccc2c1=O)C1CCN(S(=O)(=O)c2cccs2)CC1 the activation factor was 0.919 and the activity change, negative = activation was 8.05% (inactive). With COc1ccc(N2C(=O)CCC(C(=O)NCc3cccnc3)C2c2ccc(OC)c(OC)c2)cc1 (stereo unspecified) the activation factor was 0.977 and the activity change, negative = activation was 2.3% (inactive).
